Calls of active or inactive are those of the source. Calls come from the whole dose curve; as a rule, active = well fitted curve in the direction sought with a large enough effect; inconclusive = small, poorly fitted or top-dose-only effect, or another doubt; inactive = no such curve, though single readings can be large; an effect the other way counts as inactive or inconclusive.

For assay [1], the target named is Alpha-galactosidase (Coffea arabica) (UniProt Q42656). In words: Counterscreen for Glucocerebrosidase Inhibitors: qHTS Assay for Coffee Bean alpha-Galactosidase at pH 5.9 (AID 998). In outline:
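In 50 mM citric acid pH 5.9 with 0.005% Tween-20, coffee bean enzyme hydrolyses 80 uM 4-MU alpha-D-galactopyranoside over 20 min at RT. Activity is normalized to controls; AC50 comes from Hill-modelled concentration-response data.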

Assay [2] has the same target. Nature of the assay: Counterscreen for Glucocerebrosidase Inhibitors: qHTS Assay for Coffee Bean alpha-Galactosidase at pH 4.5 (AID 957). Note: series mostly up to about 77 µM. In outline:
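Fluorogenic read-out: 4-methylumbelliferone at Ex 365/Em 440 nm after NaOH/glycine stop (pH 10). Enzyme 2 nM, 4-MU-alpha-galactoside 80 uM, citrate buffer pH 4.5, 20 min RT; normalized to no-enzyme and enzyme controls.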
Background: The purpose of a counterscreen is to sort out artefacts and off-target activity.

Chain of Alpha-galactosidase (Coffea arabica) (Q42656 whole entry, looked up): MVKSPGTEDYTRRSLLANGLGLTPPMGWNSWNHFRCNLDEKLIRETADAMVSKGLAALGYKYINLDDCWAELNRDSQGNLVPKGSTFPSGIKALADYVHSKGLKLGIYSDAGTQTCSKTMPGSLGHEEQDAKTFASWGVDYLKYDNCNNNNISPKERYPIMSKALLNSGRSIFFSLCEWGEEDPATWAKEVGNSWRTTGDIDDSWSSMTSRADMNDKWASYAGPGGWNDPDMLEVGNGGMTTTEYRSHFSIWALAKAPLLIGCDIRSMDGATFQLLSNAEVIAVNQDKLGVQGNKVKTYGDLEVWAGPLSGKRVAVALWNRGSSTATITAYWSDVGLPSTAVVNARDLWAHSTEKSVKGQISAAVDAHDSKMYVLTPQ

With `NC[C@](O)(CS(=O)(=O)O)c1ccc(Cl)cc1`, the call in assay [1] was inactive.

As for `Cc1ccccc1[C@@H](OCCN(C)C)c1ccccc1`, in assay [1], the call was inactive.

In the case of `COc1ccc(NC(=O)/C=C\c2ccc(Cl)cc2)cc1`, the call in assay [2] and in assay [1] was inactive.

Consider `COc1cc([C@H](O)CO)ccc1O`, for which the outcome in assay [1] was inactive.

Take `OC[C@@H]1O[C@H](O)[C@@H](Cl)[C@H](O)[C@@H]1O`: in assay [1], the outcome was inactive.

Consider `COc1cccc2c1[C@@H]1CN(CCCCn3c(=O)[nH]c4c(sc5ncc(-c6ccccc6)nc54)c3=O)C[C@H]1CO2`, for which the compound was classed as inactive in assay [2] and in assay [1].

As for `O=C1[C@@H]2C=CC=CC2=NC(=S)N1CCN1CCC(=C(c2ccc(F)cc2)c2ccc(F)cc2)CC1`, the call in assay [2] and in assay [1] was inactive.

`OC[C@H]1O[C@@H](n2cnc3c(NCCc4ccccc4)ncnc32)[C@H](O)[C@H]1O`: in assay [1], the result was inactive.

As for `CN1CCc2cccc3c2[C@@H]1Cc1ccc(O)c(O)c1-3`, the compound was called inactive in assay [2] and in assay [1].

Turning to `CN1CCc2c(cc(O)c(O)c2Cl)[C@H](c2cccc(Cl)c2)C1`, the outcome in assay [1] was inactive.

Regarding `C=C[C@@]1(C)CC(=O)[C@@]2(O)[C@@]3(C)[C@H](O)CCC(C)(C)[C@@H]3[C@H](O)[C@H](OC(C)=O)[C@]2(C)O1`, the call in assay [1] was inactive.

As for `COC(=O)C1=C(C)NC(C)=C([N+](=O)[O-])[C@H]1c1ccccc1C(F)(F)F`, the call in assay [2] and in assay [1] was inactive.

Turning to `O=C(O)[C@H]1CCCNC1`, the compound was classed as inactive in assay [2] and in assay [1].

With `Oc1cc(O)cc(/C=C\c2ccc(O)c(O)c2)c1`, in assay [1], the call was inactive.

As for `C[C@@H]1C[C@@H]2[C@H]3CCC4=CC(=O)C=C[C@]4(C)[C@]3(F)[C@@H](O)C[C@@]2(C)[C@@]1(O)C(=O)CO`, in assay [1], the outcome was inactive.

With `COc1cc2nc(N3CCN(C(=O)[C@H]4CCCO4)CC3)nc(N)c2cc1OC`, the call in assay [1] was inactive.

As for `CCCCC[C@H](O)c1cccc(OCc2ccc3ccccc3n2)c1`, the result in assay [1] was inactive.

Take `NCC[C@H]1CCC[C@H](CCN)N1`: the result in assay [2] and in assay [1] was inactive.

For the compound `CCN1CCC[C@@H]1CNC(=O)c1cc(S(N)(=O)=O)ccc1OC`, the outcome in assay [2] and in assay [1] was inactive.

As to `C=C/C(C)=C/[C@]1(C)SC(=O)C(C)=C1O`, the outcome in assay [1] was inactive.

For `Cc1cccc([C@@H]2CN(C)CCc3c2cc(O)c(O)c3Cl)c1`, in assay [1], the call was inactive.

As for `C[C@@H](C(=O)O)c1ccc(C[C@@H]2CCCC2=O)cc1`, the call in assay [2] and in assay [1] was inactive.

As for `CC(=O)O[C@@H]1C[C@]2(C)[C@H](C[C@@H](O)[C@H]3[C@@]4(C)CC[C@@H](O)[C@@H](C)[C@@H]4CC[C@@]32C)/C1=C(\CCC=C(C)C)C(=O)O`, the result in assay [2] and in assay [1] was inactive.

Take `CC(C)(C)NC[C@H](O)c1cc(O)cc(O)c1`: the compound was called inactive in assay [2] and in assay [1].

Consider `C[C@@H](C[N+](C)(C)C)OC(N)=O`, for which the compound was called inactive in assay [1].

For the compound `CN1C(=O)CC[C@@H]1c1cccnc1`, the compound was called inactive in assay [1].

On to `CCN(CC)CC#CCOC(=O)[C@@](O)(c1ccccc1)C1CCCCC1`, for which the call in assay [2] and in assay [1] was inactive.

`NC[C@H](O)C1CCCCCCC1`: the compound was classed as inactive in assay [1].

Regarding `O=c1ccn([C@@H]2O[C@@H](COP(=O)(O)OP(=O)(O)O)[C@H](O)[C@@H]2O)c(=O)[nH]1`, the compound was called inactive in assay [1].
